From PubChem BioAssay
An excerpt weighted towards active compounds, which were near 4.5% of everything screened.
hgDAF12 agonist = hgDAF-12 agonism, primary luciferase screen. HEK293 GAL4-hgDAF12 UAS-luciferase reporter, agonist luminescence; normalized to butyrate control. activation, % at 6.8 µM. 370,000 compounds, 1.8% hits. AID 687014;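 active = activation above a cutoff set at the mean of all screened compounds plus 3 SD, cut at about 10% in these data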
GAA850 FXN act = frataxin GAA850 promoter activation. HEK293 lucGAA850 FXN promoter luciferase reporter, 24 h; percent of 10 µM SAHA response. activation, % at 6 µM. 360,000 compounds, 0.56% hits. AID 540364;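 active = activation above the average of all compounds screened plus 3 SD, cutoff fixed separately per campaign, cut at about 7.5% in these data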
ssDAF12 agonist = S. stercoralis DAF-12 activation, primary screen; HEK293 ssDAF-12/GRIP1 lit1-tk-luc reporter, luminescence; % of 3 µM dafachronic acid response; activation, % at 6.8 µM; 370,000 compounds, 1% hits; AID 652126;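 active = activation above the mean over all tested compounds plus 3 SD, cut at about 0.9% in these data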
hcDAF12 agonist = activates DAF-12 receptor from parasite H. contortus; HEK293 hcDAF-12 lit1-tk-luc reporter, luminescence; 0% DMSO, 100% Δ7-dafachronic acid; activation, % at 6.8 µM; 370,000 compounds, 1.4% hits;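 active = activation above the mean of all tested compounds plus 3 SD, cut at about 5.5% in these data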
DAX1 inh-1 = NR0B1 (DAX1) inhibition | 340,000 compounds, 0.99% hits | P51843 | inhibition, % at 6.75 µM | HEK293 Gal4-DAX1 luciferase reporter, luminescence;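 active = inhibition above the mean over all tested compounds plus 3 SD, cut at about 4.2% in these data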;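 note: inhibition shows as a rise in luminescence from relieved DAX1 repression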
Target sequence (P51843 207-470 limits assumed): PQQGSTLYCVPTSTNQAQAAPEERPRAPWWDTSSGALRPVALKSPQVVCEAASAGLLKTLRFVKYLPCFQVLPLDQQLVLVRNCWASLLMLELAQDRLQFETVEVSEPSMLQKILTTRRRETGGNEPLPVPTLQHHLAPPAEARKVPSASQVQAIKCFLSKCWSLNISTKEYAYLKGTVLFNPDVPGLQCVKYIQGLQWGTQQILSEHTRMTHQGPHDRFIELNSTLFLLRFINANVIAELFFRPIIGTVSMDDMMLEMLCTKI
DAX1 inh-2 = DAX1 (NR0B1) inhibition, primary screen | HEK293T StAR-luciferase reporter, SF-1/DAX-1 repression relief | inhibition, % at 6.8 µM | 370,000 compounds, 1.1% hits | AID 652010;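 active = inhibition above the mean over all tested compounds plus 3 SD, cut at about 3.6% in these data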;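 note: higher inhibition means more luminescence from relief of DAX-1 repression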
Numbers stand for hits; n = inactive; x = no result shown.

SMILES | hgDAF12 agonist | GAA850 FXN act | ssDAF12 agonist | hcDAF12 agonist | DAX1 inh-1 | DAX1 inh-2
COC(=O)c1ccc(CC(=O)c2nc3ccccc3s2)cc1 | n | n | 1.0 | n | n | n
CN(C)c1ccc(C(=O)C=Cc2ccc([N+](=O)[O-])cc2)cc1 | n | n | n | n | n | n
COC(=O)c1cc(-c2c(C)noc2C)c(=O)n2c1CCC2 | n | x | n | n | x | n
O=C(N/N=C/c1ccc(OC(F)F)cc1)C1=COCCO1 | 11 | n | n | n | 4.9 | 4.1
CS(=O)(=O)c1ccc(Nc2nc(C(N)Cc3ccc(Cl)cc3)cs2)cc1 (stereo unspecified) | n | n | n | n | x | n
O=c1oc2ccccc2cc1-c1cn2ccccc2n1 | n | n | n | n | n | n
O=C(CSc1nnc(-c2cccnc2)n1Cc1ccco1)Nc1ccc(Cl)cc1 | n | x | n | n | x | n
Cc1nn(C)cc1/C=C/C(=O)c1ccc(O)cc1 | 11.1 | n | n | n | n | n
O=C(Cc1nc(=O)c2ccccc2s1)Nc1ccccc1 | 11 | n | n | 5.9 | n | n
COc1ccc(/C=C2\CC3(OC(=O)c4cccc(F)c4)CCCN2C3)cc1 (stereo unspecified) | n | x | n | n | x | n
CCOC(=O)CC[C@H]1CC[C@]2(CCCN(C(=O)c3ccco3)C2)O1 | n | x | n | n | x | n
O=C(NCc1ccc(F)cc1)c1cc(-c2ccco2)on1 | n | n | n | n | n | n
COc1ccccc1-c1nnc(SCC(=O)N2CCCCC2)o1 | n | n | n | n | n | n
COC(=O)[C@]12C[C@H](CC(=O)NCC3CCCCC3)C(=O)N(Cc3ccc4c(c3)OCO4)C1=C[C@H](C(C)C)O[C@@H]2C1CC1 | n | x | n | n | x | n
CC(C)(C)OC(=O)N/N=C/c1cccc([N+](=O)[O-])c1 | 11.3 | n | n | n | n | 4.4
O=C(NCc1ccccc1)C(c1cc2ccccc2o1)n1c(=O)c(-c2ccccc2)nc2ccccc21 (stereo unspecified) | n | x | n | n | x | 3.8
O=C(CCc1ccccc1)N[C@H]1[C@@H](OC(=O)c2cccnc2)CCC[C@@]12C(=O)N(Cc1ccccc1)c1ccccc12 | n | x | n | n | x | n
Cc1ccccc1CN1CCCCC(NC(=O)C(C)(C)C)C1=O (stereo unspecified) | n | x | n | n | x | n
O=C(NCC(=O)N1CCOCC1)c1ccc(Br)cc1 | n | n | n | n | n | n
COc1ccc(OCCCN2CCC(C(O)(c3ccccc3)c3ccccc3)CC2)cc1 | n | x | n | n | x | n
NC(=O)c1ncn([C@@H]2O[C@H](C(=O)N[C@H](Cc3c[nH]c4ccccc34)C(=O)O)[C@@H](O)[C@H]2O)n1 | n | x | n | n | x | n
O=C(N=Nc1c(O)n(Cc2ccccc2)c2ccccc12)c1ccc(O)cc1 | n | n | n | 6.0 | n | 3.6
C=CCNC(=S)NNc1nc2c(c(=O)[nH]1)C1(CCCCC1)Cc1ccccc1-2 | n | n | n | n | 4.4 | n
O=C(Nc1nc2c(s1)CCCC2)c1ccc(Br)s1 | n | n | n | 6.2 | n | n
Cc1c(C(=O)Nc2nc(-c3ccccn3)cs2)oc2ccccc12 | x | n | x | x | n | x
SMILES | hgDAF12 agonist | GAA850 FXN act | ssDAF12 agonist | hcDAF12 agonist | DAX1 inh-1 | DAX1 inh-2
O=C(NNC(=O)c1ccccc1O)c1ccc(Br)cc1 | n | n | n | n | 7.4 | n
CCOC(=O)c1ccc2nc(NC(=O)c3ccco3)sc2c1 | n | n | n | n | n | n
CC(=O)c1ccccn1 | n | n | n | n | 6.0 | n
Cc1ccc(NC(=O)/C=C/c2ccco2)nc1 | n | n | 1.6 | 6.5 | n | 6.5
COc1cccc(/C=C2\SC(=S)N(N3C(=O)CCCC3=O)C2=O)c1 | n | n | n | n | 5.7 | n
CCOC(=O)C1CCN(C(=O)c2cc(COc3ccc(OC)c4ccccc34)on2)CC1 | 12 | n | n | 6.3 | n | n
CC[C@@H](CCCc1ccccc1OC)CCS(=O)(=O)C(C)(C)C | n | x | n | n | x | n
